The values that follow come from PubChem BioAssay AID1321 (The Scripps Research Institute Molecular Screening Center, 2008).

Out of some 220,000 compounds screened, about 2,600 (1.2%) were called active. For the sample, actives were picked, then their nearest neighbours and some compounds at random. Unmarked numbers belong to inactive results.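 The calls were made as follows: active = activation above the mean of all tested compounds plus 3 SD, set per screening run (cut at about 8.8% in these data); inactive = the rest.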

For the experiment, the target named is Wee1-like protein kinase (Homo sapiens) (UniProt P30291). The experiment in a line: Wee1 degradation inhibitors, primary screen, cell-based, HeLa, Wee1K328M-luciferase, luminescence (AID 1321).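 Also: cells exposed to compound for 20 h before luminescence read; 0% = DMSO alone and 100% = MG132 at 30 µM.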 The settings on record: HeLa Luc-Wee1K328M stability, at 5 µM, active compounds read high, 100% = proteasome inhibitor MG132 effect.
For the compound `CCn1c(C(C)NC(=O)c2ccc(C)cc2)n[nH]c1=S` (stereo unspecified), the reporter increase was -0.98%.

`COc1ccc(NC(=O)COC(=O)CNC(=O)C2CCCCC2)cc1`: the reporter increase is 11.6% (active). With `Nc1nc(O)c(CC(=O)O)s1` the figure was -1.29%; with `COc1cc(/C=N\Nc2nc(-c3cccs3)c(NC(C)=O)s2)ccc1O`, -1.53%. Consider `O=C(Cc1nc2ccccc2[nH]c1=O)c1ccc(Cl)cc1`, for which the reporter increase is 3.48%.

Turning to `COc1ccc(Nc2ncc(C(=O)N3CCN(c4ccccc4OC)CC3)c3ccccc23)cc1`, the reporter increase was 8.82% (active).

For `O=C(Nc1ccc(S(=O)(=O)Nc2nccs2)cc1)c1cccc(S(=O)(=O)N2CCOCC2)c1`, the reporter increase is -2.58%.

As to `O=C(NNC(=O)c1cc2c(s1)CCCC2)c1ccccc1`, the reporter increase is 4.34%. As for `COc1ccc(CC(=O)n2nc(-c3cccnc3)nc2N)cc1`, the reporter increase was 9.39% (active). Turning to `CCN1CCN(CC(=O)Nc2sc3c(c2C#N)CCC3)CC1`, the reporter increase was -0.82%. With `Cn1c(SCC(=O)N/N=C/c2ccc(O)c(O)c2)nc2ccccc21` the figure was 3.18%; with `O=C(CSc1nnc2n1CCCN2)c1ccccc1`, 1.24%; with `N#C/C(=C/c1ccc(-c2ccccc2[N+](=O)[O-])o1)C(=O)NCCN1CCCCC1`, -2.23%.

Take `NNC(=O)C1CCCn2c1nc1sc3c(c1c2=O)CCCC3` (stereo unspecified): the reporter increase is -0.79%.

Consider `CCCC(=O)Nc1ccc2c(c1)nc(CCNC(=O)c1ccco1)n2C`, for which the reporter increase is 1.75%. In the case of `Cc1ccccc1CSc1nnc(CCCCCNC(=O)OC(C)(C)C)o1`, the reporter increase is 15.4% (active).

Regarding `O=C(Cc1ccccc1)Nc1cccc(C(=O)N/N=C/c2ccco2)c1`, the reporter increase was -1.22%. With `Cc1ccccc1N1CCN(CCCOc2ccc3c(C)cc(=O)oc3c2)CC1` the figure was -1.06%; with `CCOc1cc2[nH]c(=S)n(Cc3ccc(C(=O)NCCOC)cc3)c(=O)c2cc1OCC`, -1.62%; with `COC(=O)CC1=NN(c2nc(C)cc(C)n2)C(=O)C1`, 15.3% (active). To `Cc1ccc(NC(=S)NC(=O)c2ccc(-c3ccccc3)cc2)c(C)c1` belongs 1.11%; to `O=C(COC(=O)c1ccc[nH]c1=O)Nc1ccc2c(c1)OC(F)(F)O2`, 7.03%. `C=CCn1c(=S)sc2c(=O)[nH]c(C)nc21`: the reporter increase is 9.98% (active).

In the case of `O=C(CSc1nnc(-c2cccs2)n1-c1ccccc1)N1CCN(C(=O)c2ccco2)CC1`, the reporter increase is -2.17%. With `O=C(CCCl)Nc1ccc(S(=O)(=O)NCc2ccco2)cc1` the figure was 4.12%.

Take `Nc1ccc(C(=O)NCc2ccccc2)cc1`: the reporter increase was 2.22%. To `CCOC(=O)c1c(C)oc2ccc(OCC(=O)N(CC)CC)cc12` belongs -2.85%; to `CCN(CC)CCOc1ccc2c(c1)C(=NNC(=O)c1ccccn1)c1cc(OCCN(CC)CC)ccc1-2`, 13% (active). To `Cc1nc2cc(NC(=O)Nc3cccc(F)c3)ccc2n1C` belongs -1.84%; to `Cc1ccc(C(=O)NNc2ncnc3ccccc23)cc1`, -1.2%; to `Cc1ccc2[nH]c(=O)c(CC=C(Cl)Cl)c(C)c2c1`, -1.17%.

For the compound `N#CCc1ccc(OC(=O)c2cccnc2)cc1`, the reporter increase is -2.7%.

On to `Cc1cc(C)nc(SCc2cn3c(C)cc(C)nc3n2)n1`, for which the reporter increase is 1.99%. With `CCOc1ccc(/C=N/Nc2nncc(-c3ccccc3)n2)cc1OC` the figure was 16.9% (active); with `Cc1cc(CO)nn1-c1ccc([N+](=O)[O-])cc1`, -1.77%. As to `Nc1c(-c2ccc(F)cc2)cnc2ncnn12`, the reporter increase was -2.59%. As for `CCC1(C)Cc2c(sc3nc(SC)[nH]c(=O)c23)CO1` (stereo unspecified), the reporter increase is -2.99%. With `COc1cc2[nH]c(=S)n(Cc3ccc(F)cc3)c(=O)c2cc1OC` the figure was 12.6% (active); with `Cn1c(=O)c2c(nc(NCc3ccccc3)n2CC(N)=O)n(C)c1=O`, -2.48%; with `O=C(Nc1ccc2nc3n(c(=O)c2c1)CCCCC3)c1ccccc1Cl`, 0.41%. With `CC(=O)N(CCCN(C)C)c1nc2ccc(C)cc2s1` the figure was 1.87%. To `Cc1ccc(Cc2cnc(NC(=O)/C(C#N)=C/c3ccc(-c4cccc([N+](=O)[O-])c4)o3)s2)cc1` belongs -0.97%; to `Fc1ccc(Nc2nnns2)cc1`, -1.03%.

Regarding `CCOC(=O)N1CCN(c2c(NCCN3CCN(c4ccccc4F)CC3)c(=O)c2=O)CC1`, the reporter increase is -1.76%. To `CCC(=O)Nc1cccc(NC(=O)c2cccnc2)c1` belongs 14.3% (active).

Turning to `CC(=O)Nc1ccc(-c2csc(NC=C3C(=O)OC(C)(C)OC3=O)n2)cc1`, the reporter increase is 0.77%. With `CCC1=NN2C(=N)/C(=C/c3cc(C)n(-c4ccccc4)c3C)C(=O)N=C2S1` the figure was 4.73%; with `Nc1scc[n+]1Cc1cccc2cccnc12`, 4.15%. For the compound `COC(=O)CC1=NN(c2ccccc2)C(=O)C1`, the reporter increase is -1.29%. With `Cc1nnc(SCC(=O)N2CCc3ccccc3C2)s1`, the reporter increase was -1.25%. Turning to `CC1CC(=O)Nc2ccccc2N1S(=O)(=O)c1cccs1` (stereo unspecified), the reporter increase is 4.07%.

For `O=C(Nc1ccccc1N1CCOCC1)c1csc2c1CCCC2`, the reporter increase is -0.73%.

On to `CN(C)CCCN(Cc1cc2cc3c(cc2[nH]c1=O)OCCO3)C(=O)NC1CCCCC1`, for which the reporter increase is -1.12%. With `Cn1c(SCC(=O)c2ccc(F)cc2)nnc1-c1ccccn1` the figure was -0.76%; with `CC(C)c1ccc(NC(=S)NC2CC3C=CC2C3)cc1` (stereo unspecified), 18.5% (active). To `COc1ccccc1N1CCN(CCCCOc2ccc(F)cc2)CC1` belongs 1.24%; to `CC(NS(=O)(=O)c1ccccc1)c1n[nH]c(=S)n1-c1ccccc1` (stereo unspecified), 0.56%. To `O=C(NCCCNCc1ccccc1)c1ccc(/C=N/O)nc1` belongs 11.4% (active). With `C=CCSc1nc(N)cc(=O)[nH]1`, the reporter increase is 0.5%. Consider `CCn1c2ccccc2c2cc(NC(=O)Nc3ccc([N+](=O)[O-])cc3C)ccc21`, for which the reporter increase was -2.8%. With `Cc1cc(C)nc(NC(=O)/C=C/c2ccc(Cl)cc2)n1` the figure was -2.67%.

With `O=C(COC(=O)c1ccc(NS(=O)(=O)c2cccs2)cc1O)Nc1ccc(F)cc1`, the reporter increase is -0.64%. To `Cc1cc(C)c2nc(NC(=O)C3CCCO3)sc2c1` (stereo unspecified) belongs 9.43% (active). With `O=[N+]([O-])c1ccc(N2CCSCC2)cc1O` the figure was 1.05%. With `O=C(Nc1cccc(C(F)(F)F)c1)c1ccc(N2CCNCC2)c([N+](=O)[O-])c1` the figure was 1.22%; with `Cc1nnc(SCC(=O)N2CCc3ccccc32)n1-c1ccccc1`, 4.42%; with `COc1cccc(N(CC(=O)Nc2cccc(F)c2)S(C)(=O)=O)c1`, 8.9% (active). Regarding `CCOC(=O)C1CCN(C(=O)Nc2ccc(C)c(Cl)c2)CC1`, the reporter increase is 3.42%. With `CC1CCN(Cc2nc(-c3ccc(Cl)cc3)no2)CC1` the figure was 8.97% (active). With `CC(C)(C)C(=O)Cn1c(NCCO)nc2ccccc21` the figure was -0.8%; with `Cc1nnc(SCc2cc(=O)[nH]c(N3CCN(Cc4ccccc4)CC3)n2)s1`, 0.09%; with `CCCCOC(=O)c1ccc(NC(c2ccc(C)cc2)P(=O)(OC)OC)cc1` (stereo unspecified), 8.49%. To `O=C(Nc1ccccc1)c1cccnc1Nc1ccccc1` belongs -2.05%.

For `O=C(NCCN1CCOCC1)c1c(F)c(F)c(F)c(F)c1F`, the reporter increase was -1.64%. On to `CCCCN(CCCC)CC(O)Cn1c2ccccc2c(=O)c2ccccc21` (stereo unspecified), for which the reporter increase is 0.32%.

As to `O=C1NC(=Nc2ccc(Cl)cc2)SC1Cc1cccc(Cl)c1Cl` (stereo unspecified), the reporter increase was -1.02%. Regarding `COC(=O)Cn1c(O)c(N=NC(=O)OC)c2ccccc21`, the reporter increase was -1.42%. With `Cc1ccc(C(=O)NCC(=O)OCC(=O)Nc2cccc(S(=O)(=O)N3CCCC3)c2)cc1C` the figure was 0.09%; with `Cc1ccc(OCC(=O)N/N=C/c2ccncc2)cc1`, -0.52%; with `O=C(COC(=O)c1ccccc1SCC(=O)NC1CCCCC1)NC1CCCCC1`, 11.2% (active). With `COCCN(Cc1cc2cc3c(cc2nc1Cl)OCO3)C(=O)c1cccc(C)c1` the figure was -2.99%; with `O=C(O)[C@@H]1CCCN1c1ncnc2sc3c(c12)CCC3`, 3.81%; with `Cc1ccc2c(C)c(C(=O)N3CCC(N4CCC(C(=O)NC5CC5)CC4)CC3)oc2c1`, 7.23%. To `Cn1ncc(Br)c1C(=O)NCc1cccs1` belongs 20.9% (active); to `CCOC(=O)COc1ccc([N+](=O)[O-])cc1`, -1.98%; to `CCOC(=O)CN(C(=O)COc1nc(C)cc(C)c1C#N)c1ccc(Cl)cc1`, -2.18%.

As to `c1ccc(-n2cccc2)c(N2CCCCC2)c1`, the reporter increase was 3.42%.

As for `O=C(NCc1csc(-c2cccs2)n1)C1CC1`, the reporter increase is -1.28%. To `Fc1ccc(COc2cccc(-c3n[nH]c(=S)o3)c2)cc1` belongs -0.05%; to `O=C(O)c1cccc2c1C(=O)N(C1CCCCC1)C2`, -0.13%. Take `CCn1c2ccccc2c2cc(NC(=O)COC(=O)c3cc(S(=O)(=O)N4CCCCC4)ccc3Cl)ccc21`: the reporter increase is 11.6% (active).

As to `COC(=O)c1c(C)oc(C)c1S(=O)(=O)Nc1ccc(C(C)C)cc1`, the reporter increase was -0.82%.

Turning to `OCCC1CN(Cc2ccc(Oc3ncccn3)cc2)CCN1CCc1ccccc1` (stereo unspecified), the reporter increase was -0.52%.

Take `S=c1[nH]nc(-c2ccncc2)n1/N=C/c1ccccc1Cl`: the reporter increase was -0.32%. To `O=C(N/N=C/c1ccc(OCC2COCCO2)cc1)c1ccc(Br)cc1` (stereo unspecified) belongs 10.9% (active).

Turning to `Cc1nnc2n1N=C(c1ccc3c(c1)NC(=O)CO3)CS2`, the reporter increase is -1.74%. With `CN(C)N=Nc1ccc2nc[nH]c2c1` the figure was 2.5%. For the compound `O=C(Nc1cccnc1)c1cc([N+](=O)[O-])ccc1Cl`, the reporter increase is -1.81%. With `CSc1nnnn1-c1c(C)cc(C)cc1C` the figure was -0.91%. For `Nc1[nH][nH]c(=O)c1N=Nc1ccc2c(c1)OCO2`, the reporter increase is 9.03% (active). With `COc1ccc(N2CCN(c3ccc([N+](=O)[O-])nc3)CC2)cc1` the figure was 2.25%.
